PubChem BioAssay
Calls of active or inactive are those of the source.

How the values were obtained:
[1] = binders of probe aFSTL3 on microarray, primary screen, stem cell growth factor project, biochemical, small-molecule microarray, fluorescence 635/667 (AID 1064); conditions: higher = more signal;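 further: measures binding of the biotinylated anti-FSTL3 antibody to printed compounds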
[2] = binders from COS7 lysate, DM2A8 probe, primary screen, torsin A project, cell lysate, small-molecule microarray, fluorescence 635/667 (AID 1065); conditions: higher = more signal, COS7 lysate expressing mutant human TOR1A
[3] = binders of probe aFGF2 on microarray, primary screen, stem cell growth factor project, biochemical, small-molecule microarray, fluorescence 635/667 (AID 1067); conditions: higher = more signal;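 further: measures binding of biotinylated aFGF2 protein to printed compounds on slides; z-score merges feature fluorescence and signal-to-noise across triplicate slides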
[4] = binders of probe aFGF10 on microarray, primary screen, stem cell growth factor project, biochemical, small-molecule microarray, fluorescence 635/667 (AID 1071); conditions: higher = more signal;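 further: score merges 667 nm spot intensity and signal to noise from triplicate slides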
[5] = molecular target: Neurogenic locus notch homolog protein 2 (Homo sapiens) (UniProt Q04721); assay: Notch2 binders on small-molecule microarrays, primary screen, biochemical, small-molecule microarray, 635 nm fluorescence, stem cell growth factors (AID 1073); conditions: Notch2 binding, higher = more signal
[6] = molecular target: Pro-neuregulin-1, membrane-bound isoform (Homo sapiens) (UniProt Q02297); assay: NRG1 binders on small-molecule microarrays, primary screen, psychiatric disease protein project, biochemical, small-molecule microarray, fluorescence 635/667 (AID 1075); conditions: NRG1 binding, 635 nm fluorescence, higher = more signal;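 further: score combines 667 nm spot fluorescence with signal to noise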
[7] = tested on: Neuregulin-1 EGF-like domain; assay: binders of neuregulin-1 EGF-like domain, primary screen, biochemical, small-molecule microarray, 635 nm fluorescence (AID 1081); conditions: small-molecule microarray binding, higher = more signal;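 further: binding of the protein to compounds printed on small-molecule microarray slides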
[8] = FRG1 promoter luciferase signal modulators, primary screen, FRG1 inhibition for FSHD, cell-based, C2C12 myotubes, firefly/Renilla luciferase, luminescence (AID 1084); conditions: higher = more signal, called active from +8 up or from −8 down
[9] = binders of probe aFST on microarray, primary screen, stem cell growth factor project, biochemical, small-molecule microarray, fluorescence 635/667 (AID 1086); conditions: higher = more signal;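 further: score merges 667 nm fluorescence with signal-to-noise of each printed compound spot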
[10] = binders of probe aHhip on microarray, primary screen, stem cell growth factor project, biochemical, small-molecule microarray, fluorescence 635/667 (AID 1087); conditions: higher = more signal;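 further: score merges spot fluorescence at 667nm with spot signal to noise ratio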
[11] = tested on: PRMT1 (protein arginine N-methyltransferase 1); assay: PRMT1 binders on small-molecule microarrays, primary screen, biochemical, small-molecule microarray, 635 nm fluorescence (AID 1088); conditions: small-molecule microarray binding, higher = more signal;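 further: binding of Prmt1 protein to compounds spotted on small-molecule microarray slides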
[12] = yeast growth modulation, basal conditions, primary screen, YJM789 clinical isolate, OD600, 24 h (AID 1089);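 further: growth of clinical yeast isolate S. cerevisiae YJM 789 seeded 1000 cells per well; test concentration not given here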; conditions: S. cerevisiae YJM789 growth, higher = more signal, called active from +8 up or from −8 down
[13] = fission yeast growth modulation, primary screen, strain 972, OD600, 24 h, no modulator (AID 1090);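 further: basal condition with compound alone and no growth modifier present; test concentration not given here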; conditions: S. pombe 972 growth, higher = more signal, called active from +8 up or from −8 down
[14] = S. cerevisiae growth modulation with rapamycin, primary screen, strain BY4716, OD600, 96 h (AID 1091); conditions: higher = more signal, called active from +8 up or from −8 down; further: test concentration not given here
[15] = molecular target: Torsin-1A-interacting protein 2 (Homo sapiens) (UniProt Q8NFQ8); assay: LULL1 binders on small-molecule microarray, primary screen, cell lysate, human LULL1 lysate, 635/667 nm fluorescence (AID 1092); conditions: hLULL1 lysate binding, 635 nm fluorescence, higher = more signal;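 further: probe is lysate of COS7 cells overexpressing human LULL1; score merges per-feature 667 nm fluorescence with signal-to-noise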
[16] = E. coli growth modulation, two-sided OD650, primary screen, E. coli filamentation project, strain DRC41, 24 h (AID 1093); conditions: OD650, 24 h, higher = more signal, called active from +8 up or from −8 down;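 further: MC1000 strain lacking acrAB efflux and sulA so SOS filamentation is blocked; test concentration not given here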
[17] = small-molecule microarray binders of probe aLefty2, primary screen, biochemical, biotinylated probe, 635/667 nm fluorescence (AID 1094); conditions: higher = more signal;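 further: score merges spot fluorescence near 667 nm with spot signal-to-noise ratio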
[18] = tested on: Noggin (protein binding on small-molecule microarray); assay: Noggin binders on small-molecule microarray, primary screen, biochemical, 635/667 nm fluorescence (AID 1095); conditions: 635 nm fluorescence, higher = more signal;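 further: score merges 667 nm feature fluorescence with signal to noise over triplicate slides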
[19] = molecular target: Neurogenic locus notch homolog protein 3 (Homo sapiens) (UniProt Q9UM47); assay: NOTCH3 binders on small-molecule microarray, primary screen, biochemical, 635/667 nm fluorescence (AID 1096); conditions: NOTCH3 binding, 635 nm fluorescence, higher = more signal
[20] = small-molecule microarray binders of probe aEGFR, primary screen, biochemical, biotinylated probe, 635/667 nm fluorescence (AID 1097); conditions: higher = more signal;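 further: probe is a biotinylated anti-EGFR antibody binding compounds printed on slides; score combines fluorescence near 667 nm and signal to noise of each spot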

Sequence of Torsin-1A-interacting protein 2 (Homo sapiens) (Q8NFQ8 whole entry, looked up): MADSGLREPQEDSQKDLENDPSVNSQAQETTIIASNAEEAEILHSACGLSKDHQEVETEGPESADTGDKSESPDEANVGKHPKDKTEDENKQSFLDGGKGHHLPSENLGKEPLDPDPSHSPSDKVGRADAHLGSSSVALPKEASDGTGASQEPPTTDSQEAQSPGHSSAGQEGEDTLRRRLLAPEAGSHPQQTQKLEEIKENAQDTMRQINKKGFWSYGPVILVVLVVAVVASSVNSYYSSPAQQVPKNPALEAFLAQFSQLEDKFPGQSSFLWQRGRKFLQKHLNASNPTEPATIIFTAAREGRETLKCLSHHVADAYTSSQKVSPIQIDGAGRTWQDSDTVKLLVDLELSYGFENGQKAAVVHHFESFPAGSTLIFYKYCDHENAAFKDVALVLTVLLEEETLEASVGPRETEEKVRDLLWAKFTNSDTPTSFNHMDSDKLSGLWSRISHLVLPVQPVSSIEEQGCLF
Sequence of Neurogenic locus notch homolog protein 3 (Homo sapiens) (Q9UM47 whole entry, looked up): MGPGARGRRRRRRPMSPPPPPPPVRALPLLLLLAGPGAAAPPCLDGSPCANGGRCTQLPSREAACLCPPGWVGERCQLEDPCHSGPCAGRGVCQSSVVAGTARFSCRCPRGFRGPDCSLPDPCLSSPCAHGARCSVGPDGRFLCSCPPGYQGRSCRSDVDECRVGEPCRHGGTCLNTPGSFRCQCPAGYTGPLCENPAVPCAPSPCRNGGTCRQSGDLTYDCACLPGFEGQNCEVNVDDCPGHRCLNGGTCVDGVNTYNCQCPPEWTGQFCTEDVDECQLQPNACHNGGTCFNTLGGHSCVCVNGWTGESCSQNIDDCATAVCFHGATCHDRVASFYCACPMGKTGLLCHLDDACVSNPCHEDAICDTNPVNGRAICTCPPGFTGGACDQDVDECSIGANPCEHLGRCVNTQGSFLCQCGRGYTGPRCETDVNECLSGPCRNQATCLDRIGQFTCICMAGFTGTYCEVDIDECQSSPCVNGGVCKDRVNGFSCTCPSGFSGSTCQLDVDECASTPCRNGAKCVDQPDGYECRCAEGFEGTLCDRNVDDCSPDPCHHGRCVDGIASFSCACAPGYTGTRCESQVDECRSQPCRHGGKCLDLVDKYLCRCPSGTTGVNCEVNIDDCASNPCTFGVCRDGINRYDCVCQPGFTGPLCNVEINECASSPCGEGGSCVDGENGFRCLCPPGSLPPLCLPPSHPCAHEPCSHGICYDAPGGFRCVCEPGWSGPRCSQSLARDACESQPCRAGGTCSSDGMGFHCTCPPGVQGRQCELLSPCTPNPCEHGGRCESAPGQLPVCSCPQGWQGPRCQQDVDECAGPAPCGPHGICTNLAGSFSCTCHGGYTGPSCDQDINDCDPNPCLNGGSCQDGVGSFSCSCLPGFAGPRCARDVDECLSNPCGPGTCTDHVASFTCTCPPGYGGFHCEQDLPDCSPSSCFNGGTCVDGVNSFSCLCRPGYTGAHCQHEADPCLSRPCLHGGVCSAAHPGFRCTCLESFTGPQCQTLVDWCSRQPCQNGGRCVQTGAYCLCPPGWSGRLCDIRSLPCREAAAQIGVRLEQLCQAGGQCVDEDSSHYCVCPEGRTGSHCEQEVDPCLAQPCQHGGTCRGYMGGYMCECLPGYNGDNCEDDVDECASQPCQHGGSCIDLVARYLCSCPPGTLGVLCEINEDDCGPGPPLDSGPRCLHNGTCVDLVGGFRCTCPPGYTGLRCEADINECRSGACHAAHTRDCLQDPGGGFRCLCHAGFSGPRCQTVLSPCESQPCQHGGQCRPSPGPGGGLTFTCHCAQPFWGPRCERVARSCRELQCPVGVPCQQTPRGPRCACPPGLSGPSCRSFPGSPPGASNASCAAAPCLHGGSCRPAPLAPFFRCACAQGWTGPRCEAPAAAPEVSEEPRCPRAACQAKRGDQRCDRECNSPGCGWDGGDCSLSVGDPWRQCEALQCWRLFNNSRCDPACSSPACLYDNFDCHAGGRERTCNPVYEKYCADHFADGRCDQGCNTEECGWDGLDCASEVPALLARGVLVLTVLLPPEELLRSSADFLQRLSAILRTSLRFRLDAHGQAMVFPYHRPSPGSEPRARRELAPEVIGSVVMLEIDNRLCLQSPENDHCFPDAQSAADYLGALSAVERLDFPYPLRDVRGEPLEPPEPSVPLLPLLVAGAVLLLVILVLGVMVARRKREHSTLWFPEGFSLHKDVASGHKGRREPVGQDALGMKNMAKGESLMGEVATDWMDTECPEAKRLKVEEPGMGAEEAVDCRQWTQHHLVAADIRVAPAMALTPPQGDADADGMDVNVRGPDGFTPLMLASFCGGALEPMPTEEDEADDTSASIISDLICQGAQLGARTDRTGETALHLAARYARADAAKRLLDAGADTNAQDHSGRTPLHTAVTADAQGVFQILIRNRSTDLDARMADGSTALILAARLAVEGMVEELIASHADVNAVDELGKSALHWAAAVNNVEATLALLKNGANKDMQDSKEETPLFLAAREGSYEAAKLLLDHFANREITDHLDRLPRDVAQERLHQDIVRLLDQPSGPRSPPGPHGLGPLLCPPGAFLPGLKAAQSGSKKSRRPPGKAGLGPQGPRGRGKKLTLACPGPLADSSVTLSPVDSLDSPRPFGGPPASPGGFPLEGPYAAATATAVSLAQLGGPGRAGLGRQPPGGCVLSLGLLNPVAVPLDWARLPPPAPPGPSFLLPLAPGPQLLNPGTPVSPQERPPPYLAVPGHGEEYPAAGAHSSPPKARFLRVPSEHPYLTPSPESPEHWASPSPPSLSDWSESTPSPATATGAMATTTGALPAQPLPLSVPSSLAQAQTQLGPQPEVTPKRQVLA
Sequence of Pro-neuregulin-1, membrane-bound isoform (Homo sapiens) (Q02297 whole entry, looked up, the tested form may be a part, canonical isoform): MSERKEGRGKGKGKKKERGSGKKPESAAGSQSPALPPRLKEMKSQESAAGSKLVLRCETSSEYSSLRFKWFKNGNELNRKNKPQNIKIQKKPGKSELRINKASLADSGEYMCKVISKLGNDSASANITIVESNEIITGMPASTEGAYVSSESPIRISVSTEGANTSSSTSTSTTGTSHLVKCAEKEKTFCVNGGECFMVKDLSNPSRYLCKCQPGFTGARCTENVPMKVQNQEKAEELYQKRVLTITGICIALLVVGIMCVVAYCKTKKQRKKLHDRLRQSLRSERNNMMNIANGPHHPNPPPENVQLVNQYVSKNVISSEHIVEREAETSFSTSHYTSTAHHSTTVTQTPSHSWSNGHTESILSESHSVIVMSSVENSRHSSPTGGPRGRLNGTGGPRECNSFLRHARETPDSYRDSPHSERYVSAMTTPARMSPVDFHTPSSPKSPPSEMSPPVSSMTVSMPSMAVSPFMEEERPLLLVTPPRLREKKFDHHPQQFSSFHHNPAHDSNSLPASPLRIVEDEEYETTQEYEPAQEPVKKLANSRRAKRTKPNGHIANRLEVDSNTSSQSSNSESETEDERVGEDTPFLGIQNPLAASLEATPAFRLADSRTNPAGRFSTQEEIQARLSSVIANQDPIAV

SMILES: COCCOC(=O)N1C(=O)[C@@]2(c3cc(C#CCNC(N)=O)ccc31)[C@H](c1ccc(O)cc1)N1[C@H](c3ccccc3)[C@H](c3ccccc3)OC(=O)[C@H]1[C@@H]2C(=O)N1CCN(c2ncccn2)CC1
- composite z-score [1]: -0.487
- composite z-score [2]: 0.594
- composite z-score [3]: 0.0762
- composite z-score [4]: 0.661
- composite z-score [5]: 0.629
- composite z-score [6]: 1.19
- composite z-score [7]: 1.1
- z-score [8]: -0.523 (inactive)
- composite z-score [9]: 0.34
- composite z-score [10]: -0.218
- composite z-score [11]: 1.42
- z-score [12]: 1.74 (inactive)
- z-score [13]: 1.94 (inactive)
- z-score [14]: 4.35 (inactive)
- composite z-score [15]: 3
- z-score [16]: -0.561 (inactive)
- composite z-score [17]: 0.24
- composite z-score [18]: 0.96
- composite z-score [19]: 1.15
- composite z-score [20]: 0.187

SMILES: COCC1=C2[C@@H](CCc3ccccc3)OB(O)C[C@@H]2[C@@H]2C(=O)N(C)C(=O)[C@@H]2C1
- composite z-score [1]: -0.136
- composite z-score [2]: 0.0288
- composite z-score [3]: -0.164
- composite z-score [4]: 0.511
- composite z-score [5]: 0.21
- composite z-score [6]: -0.295
- composite z-score [7]: 0.843
- z-score [8]: -3.25 (inactive)
- composite z-score [9]: -0.0464
- composite z-score [10]: -0.0618
- composite z-score [11]: -0.0522
- z-score [12]: -0.31 (inactive)
- z-score [13]: -1.56 (inactive)
- z-score [14]: -0.53 (inactive)
- composite z-score [15]: 0.332
- z-score [16]: -0.817 (inactive)
- composite z-score [17]: -0.0141
- composite z-score [18]: 0.0638
- composite z-score [19]: 0.183
- composite z-score [20]: -0.131

SMILES: CCCCCCCCCCC(O)C1C=CC2C(=O)N(c3ccccc3)C(=O)C2N1Nc1ccccc1F (stereo not given)
- composite z-score [1]: 0.51
- composite z-score [2]: -0.165
- composite z-score [3]: -0.0647
- composite z-score [4]: 0.183
- composite z-score [5]: -0.503
- composite z-score [6]: 1.22
- composite z-score [7]: 0.586
- z-score [8]: 0.15 (inactive)
- composite z-score [9]: -0.08
- composite z-score [10]: -0.185
- composite z-score [11]: 0.545
- z-score [12]: 0.536 (inactive)
- z-score [13]: 0.849 (inactive)
- z-score [14]: 1.62 (inactive)
- composite z-score [15]: 1.59
- z-score [16]: -1.47 (inactive)
- composite z-score [17]: -0.0713
- composite z-score [18]: -1.47
- composite z-score [19]: -0.277
- composite z-score [20]: -0.0576

SMILES: Cc1ccc(S[C@]2(C(=O)NC(C)C)CC(=O)N(Cc3ccccc3Cl)[C@@H]2c2ccc(CO)cc2)cc1
- composite z-score [1]: 0.827
- composite z-score [2]: -1.59
- composite z-score [3]: -0.0474
- composite z-score [4]: -0.519
- composite z-score [5]: -0.266
- composite z-score [6]: 1.03
- composite z-score [7]: 1.37
- z-score [8]: -3.34 (inactive)
- composite z-score [9]: -0.519
- composite z-score [10]: -0.169
- composite z-score [11]: -0.577
- z-score [12]: -0.651 (inactive)
- z-score [13]: -1.13 (inactive)
- z-score [14]: -0.072 (inactive)
- composite z-score [15]: 2.06
- z-score [16]: -1.29 (inactive)
- composite z-score [17]: 0.0425
- composite z-score [18]: -0.82
- composite z-score [19]: -0.452
- composite z-score [20]: -0.227

SMILES: Cc1ccc(S[C@]2(C(=O)NCC(C)C)CC(=O)N(C3Cc4ccccc4C3)[C@@H]2c2ccc(CO)cc2I)cc1
- composite z-score [1]: 0.757
- composite z-score [2]: -0.5
- composite z-score [3]: -0.0238
- composite z-score [4]: 0.166
- composite z-score [5]: -1.01
- composite z-score [6]: 0.123
- composite z-score [7]: -0.126
- z-score [8]: -1.83 (inactive)
- composite z-score [9]: 0.962
- composite z-score [10]: 0.513
- composite z-score [11]: -0.409
- z-score [12]: -0.766 (inactive)
- z-score [13]: -1.49 (inactive)
- z-score [14]: 1.51 (inactive)
- composite z-score [15]: 0.724
- z-score [16]: -0.0979 (inactive)
- composite z-score [17]: 0.0349
- composite z-score [18]: -1.45
- composite z-score [19]: -0.933
- composite z-score [20]: -0.294

SMILES: C=C(/C(=C/C[C@@H](OC(C)=O)c1ccc(OCCO)cc1)c1cc(C(=O)OC)ccc1OC)C(C)C
- composite z-score [1]: -0.247
- composite z-score [2]: 0.239
- composite z-score [3]: -0.155
- composite z-score [4]: 0.29
- composite z-score [5]: 0.355
- composite z-score [6]: 1.67
- composite z-score [7]: 0.945
- z-score [8]: 2.89 (inactive)
- composite z-score [9]: -0.034
- composite z-score [10]: 0.0024
- composite z-score [11]: 0.629
- z-score [12]: -0.265 (inactive)
- z-score [13]: 0.272 (inactive)
- z-score [14]: -1.5 (inactive)
- composite z-score [15]: 1.21
- z-score [16]: -0.268 (inactive)
- composite z-score [17]: -0.152
- composite z-score [18]: 0.902
- composite z-score [19]: 0.843
- composite z-score [20]: -0.176

SMILES: Cc1ccc(S[C@]2(C(=O)NC(C)C)CC(=O)N(C(C)C)[C@@H]2c2ccc(CO)cc2I)cc1
- composite z-score [1]: -0.244
- composite z-score [2]: -0.242
- composite z-score [3]: -0.0272
- composite z-score [4]: 0.145
- composite z-score [5]: 0.0213
- composite z-score [6]: 0.637
- composite z-score [7]: 1.05
- z-score [8]: -0.13 (inactive)
- composite z-score [9]: -0.198
- composite z-score [10]: 0.0749
- composite z-score [11]: 0.841
- z-score [12]: -0.466 (inactive)
- z-score [13]: -0.222 (inactive)
- z-score [14]: -0.294 (inactive)
- composite z-score [15]: 1.53
- z-score [16]: 0.529 (inactive)
- composite z-score [17]: -0.0654
- composite z-score [18]: -0.337
- composite z-score [19]: -0.196
- composite z-score [20]: -0.144

SMILES: COc1ccc([Si](C)(C)[C@H]2[C@H](CCO)O[C@@]3(C(=O)N(Cc4ccccc4)c4ccc(N5C(=O)c6ccccc6Oc6ccccc65)cc43)[C@@H]2C)cc1
- composite z-score [1]: 0.342
- composite z-score [2]: -0.393
- composite z-score [3]: -0.0591
- composite z-score [4]: 0.606
- composite z-score [5]: -0.0653
- composite z-score [6]: 0.777
- composite z-score [7]: 0.79
- z-score [8]: -1.55 (inactive)
- composite z-score [9]: -0.0173
- composite z-score [10]: -0.169
- composite z-score [11]: 1.12
- z-score [12]: -0.234 (inactive)
- z-score [13]: 0.723 (inactive)
- z-score [14]: 4.27 (inactive)
- composite z-score [15]: 1.94
- z-score [16]: 1.25 (inactive)
- composite z-score [17]: -0.114
- composite z-score [18]: -0.355
- composite z-score [19]: 0.427
- composite z-score [20]: -0.174

SMILES: CCCCCN1CC=CC23O[C@@H]4C=CCOC(=O)[C@@H]4[C@H]2C(=O)N(CCO)[C@@H]3C1=O (stereo not given in full)
- composite z-score [1]: 0.388
- composite z-score [2]: 0.483
- composite z-score [3]: -0.177
- composite z-score [4]: 0.162
- composite z-score [5]: -1.27
- composite z-score [6]: 1.6
- composite z-score [7]: 1.48
- z-score [8]: -0.0097 (inactive)
- composite z-score [9]: -0.455
- composite z-score [10]: -0.199
- composite z-score [11]: 0.487
- z-score [12]: 0.15 (inactive)
- z-score [13]: -0.178 (inactive)
- z-score [14]: -0.175 (inactive)
- composite z-score [15]: 2.35
- z-score [16]: -0.229 (inactive)
- composite z-score [17]: -0.244
- composite z-score [18]: -1.25
- composite z-score [19]: -0.195
- composite z-score [20]: -0.235

SMILES: COCCOC(=O)N1C(=O)[C@@]2(c3cc(C#CCC(C(=O)OC)C(=O)OC)ccc31)[C@H](C(=O)NC[C@H](O)c1ccccc1)[C@H]1C(=O)O[C@H](c3ccccc3)[C@H](c3ccccc3)N1[C@@H]2c1ccc(O)cc1
- composite z-score [1]: -0.0562
- composite z-score [2]: 0.498
- composite z-score [3]: -0.0647
- composite z-score [4]: 0.954
- composite z-score [5]: 0.269
- composite z-score [6]: 1.01
- composite z-score [7]: 1.28
- z-score [8]: -0.81 (inactive)
- composite z-score [9]: 1.04
- composite z-score [10]: 0.213
- composite z-score [11]: 1.36
- z-score [12]: 1.05 (inactive)
- z-score [13]: 1.37 (inactive)
- z-score [14]: 0.174 (inactive)
- composite z-score [15]: 2.78
- z-score [16]: -0.377 (inactive)
- composite z-score [17]: -0.0845
- composite z-score [18]: -1.08
- composite z-score [19]: 0.687
- composite z-score [20]: -0.0828
